High-throughput results as filed in PubChem.
POLB inh: inhibitors of human DNA polymerase beta | P06746 | Pol beta primer extension/strand displacement, fluorescence kinetic | Potency, µM (series often up to 114 µM), inactives show at the top dose activity change, negative = inhibition, actives largely listed as inhibitors | 1.3% of 340,000 active; further: on the % scale 0 is the no-effect control and ±100 the full control effect
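Preincubation: enzyme (10 nM) with compound, 15 min, RT. Reaction: substrate added to 50 nM final. Reads: 0 and 10 min. Analysis: normalized, Hill fit.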
FEN1 inhibitor: blocks human flap endonuclease 1; P39748; Recombinant FEN1 flap cleavage, fluorescence, 15 min; Potency, µM (highest dose often 114 µM), for inactives: top-dose activity change, negative = inhibition, most hits filed as inhibitors; 0.35% of 390,000 active; AID 588795; further: on the % scale 0 is the no-effect control and ±100 the full control effect; nearly all actives have a fitted effect of over 65% in size
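Reaction started by adding substrate (50 nM final) to 10 nM enzyme after 15 min room-temperature compound preincubation. Reads at 0 and 15 min, with data normalized and fitted to a four-parameter Hill equation.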
Pol kappa inh: inhibitors of human DNA polymerase kappa; Q9UBT6; purified Pol kappa, fluorescent DNA synthesis assay, 10 min; Potency, µM (top dose mostly 107 µM), for inactives: at the highest dose activity, negative = inhibition, actives largely listed as inhibitors; 0.53% of 400,000 active; AID 588579; further: on the % scale 0 is the no-effect control and ±100 the full control effect
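First, compounds were pin-transferred onto 10 nM Pol kappa. After 15 min at room temperature, substrate was added to 50 nM final. Fluorescence was then measured kinetically at 0 and 10 min.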
POLH inh: inhibitors of human DNA polymerase eta; AID 588591; recombinant Pol eta, fluorescent DNA replication assay; 1.2% of 390,000 active; Potency, µM (highest dose often 114 µM), inactives show at the top dose activity change, negative = inhibition, hits mostly inhibitors; further: on the % scale 0 is the no-effect control and ±100 the full control effect
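Pol eta (10 nM) was preincubated with compounds for 15 min at room temperature, after which fluorescent replication substrate (50 nM final) was added to start the reaction. Fluorescence was read kinetically at 0 and 10 min.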
POLI inh: DNA polymerase iota (human) inhibition | Q9UNA4 | Pol iota fluorescent replication assay, 10 min | Potency, µM (top dose mostly 115 µM), inactives show at the highest dose activity, negative = inhibition, actives largely listed as inhibitors | 1% of 390,000 active | AID 588590
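Pol iota at 10 nM preincubated 15 min with compounds at room temperature; reaction started with fluorescent substrate, 50 nM final. Fluorescence read kinetically at 0 and 10 min; buffer-only wells as negative control.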
WRN helicase inh: blocks human WRN helicase. Q14191. WRN helicase unwinding, fluorescent forked duplex, kinetic. Potency, µM (doses to about 114 µM), inactives show top-dose activity change, negative = inhibition, usual class: inhibitors. 0.46% of 360,000 active; further: on the % scale 0 is the no-effect control and ±100 the full control effect; nearly all actives have a fitted effect of over 55% in size
Target sequence (Q14191 whole entry, looked up): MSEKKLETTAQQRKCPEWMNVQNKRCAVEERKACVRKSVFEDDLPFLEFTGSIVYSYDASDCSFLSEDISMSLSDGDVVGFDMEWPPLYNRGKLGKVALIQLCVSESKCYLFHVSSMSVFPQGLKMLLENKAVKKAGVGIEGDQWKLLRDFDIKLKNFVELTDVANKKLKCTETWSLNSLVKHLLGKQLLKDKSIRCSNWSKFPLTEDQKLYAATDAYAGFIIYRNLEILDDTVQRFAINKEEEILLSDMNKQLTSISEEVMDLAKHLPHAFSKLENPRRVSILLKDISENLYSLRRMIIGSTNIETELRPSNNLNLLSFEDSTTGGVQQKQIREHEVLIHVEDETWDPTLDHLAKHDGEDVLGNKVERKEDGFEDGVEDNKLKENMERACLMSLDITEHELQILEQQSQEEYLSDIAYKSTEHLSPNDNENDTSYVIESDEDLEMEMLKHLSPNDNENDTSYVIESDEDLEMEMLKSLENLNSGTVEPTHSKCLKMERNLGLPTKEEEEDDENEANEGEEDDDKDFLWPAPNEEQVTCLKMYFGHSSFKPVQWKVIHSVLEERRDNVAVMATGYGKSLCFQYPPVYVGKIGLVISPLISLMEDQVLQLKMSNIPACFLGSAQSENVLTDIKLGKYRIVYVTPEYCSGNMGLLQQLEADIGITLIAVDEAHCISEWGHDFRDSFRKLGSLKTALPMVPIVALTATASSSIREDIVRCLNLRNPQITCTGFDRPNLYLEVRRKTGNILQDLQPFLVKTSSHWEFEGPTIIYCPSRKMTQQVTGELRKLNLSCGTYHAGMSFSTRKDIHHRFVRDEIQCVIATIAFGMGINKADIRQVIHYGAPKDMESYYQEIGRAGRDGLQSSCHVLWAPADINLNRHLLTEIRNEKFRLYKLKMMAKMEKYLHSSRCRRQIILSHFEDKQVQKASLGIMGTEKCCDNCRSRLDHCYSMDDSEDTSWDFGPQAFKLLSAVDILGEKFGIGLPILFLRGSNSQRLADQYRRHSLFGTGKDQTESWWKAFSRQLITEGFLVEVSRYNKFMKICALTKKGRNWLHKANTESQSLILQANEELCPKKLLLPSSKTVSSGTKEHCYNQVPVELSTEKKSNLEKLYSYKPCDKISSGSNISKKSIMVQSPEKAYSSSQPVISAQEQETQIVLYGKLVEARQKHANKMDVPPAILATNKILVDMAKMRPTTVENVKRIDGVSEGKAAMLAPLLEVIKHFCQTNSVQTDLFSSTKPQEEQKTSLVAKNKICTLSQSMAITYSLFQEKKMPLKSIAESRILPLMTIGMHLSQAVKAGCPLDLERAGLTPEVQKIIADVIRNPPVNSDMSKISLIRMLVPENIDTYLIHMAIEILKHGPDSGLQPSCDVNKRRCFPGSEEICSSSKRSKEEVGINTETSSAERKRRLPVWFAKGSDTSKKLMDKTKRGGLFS
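Enzyme (20 nM final) and test compound sit together 15 min at room temperature before substrate addition. Substrate is a single-forked duplex oligonucleotide (100 nM) labelled with fluorophore and quencher, with 2 mM ATP; helicase unwinding raises red fluorescence, read kinetically.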
An asterisk follows results filed as active; ? = inconclusive; . = no result given; [ ] = another dose, or the depositor's remark. Compounds with a hit are over-represented: about 2.4% of the library has one in this group of screens. The call rests on the fitted dose curve; in most records, active means well fitted curve in the direction sought with a large enough effect; inconclusive means small, poorly fitted or top-dose-only effect, or another doubt; inactive means no such curve, though single readings can be large; an effect the other way counts as inactive or inconclusive. Potency means the concentration at half of the fitted maximal effect.

SMILES | POLB inh | FEN1 inhibitor | Pol kappa inh | POLH inh | POLI inh | WRN helicase inh
Cc1ccc(Cl)cc1NC(=O)Cn1ncc2c(C)n(Cc3ccccc3F)c(C)c2c1=O | 13µM* | -12% | -32% | ? | ? | .
CCOC(=O)c1noc2nc(C)n(CC(=O)Nc3ccc(OC)c(Cl)c3)c(=O)c12 | 20µM* | 0% | 4%[60.1 µM] | -9% | 10% | .
Cc1ccc(C)c(Cn2nnc3c(=O)[nH]c(C4CCCN(C(=O)C5CCCCC5)C4)nc32)c1 (stereo not given) | 5% | -22% | -10% | -10% | 0% | -4%
CC(=O)C1=C(c2ccccc2)NC(=S)NC1c1ccc(O)c(O)c1 (stereo not given) | 4µM* | -3% | -49% | ? | 18µM* | -4%[11.6 µM]
Clc1cccc(CNc2cc(-c3ccccc3)nc3nncn23)c1 | 1% | -1% | 4% | 6% | 2% | .
Cc1cccc(Cn2ccn(Cc3ccc(Cl)cc3)c(=O)c2=O)c1 | 25µM* | 22% | -2% | 20% | 7% | .
CSCc1nc2sc(C(=O)Nc3nc(C)cs3)c(C)c2c(=O)[nH]1 | -3% | 2% | -25% | 32µM* | ? | -5%[11.6 µM]
COc1ccc(C(c2c(C)n(C)n(-c3ccccc3)c2=O)c2c(C)n(C)n(-c3ccccc3)c2=O)cc1OC | 15% | 20% | -3% | -4% | ? | 1%
Cc1ccc(NC(=O)c2cc(NC(=O)c3ccco3)ccc2N2CCOCC2)cc1 | 1% | -12% | -11% | -2% | 23% | 2%
COC(=O)c1sc2c(c1C)c(=O)n(-c1ccccc1)c(=O)n2CC(=O)Nc1cccc(C)c1 | -7% | -3% | -5%[60.1 µM] | -20% | 26% | .
CC(C)C(=O)Nc1ccc(C(=O)NNC(=O)C(c2ccccc2)c2ccccc2)cc1 | ? | 6% | -16% | -10% | 79µM* | 0%[11.6 µM]
COc1cccc(CN2Cc3cccc4c3[C@H](C=CC4)CC2=O)c1 | . | -10% | -19% | . | -12% | .
O=c1oc(-c2ccc(O)c(O)c2)cc2cccc(O)c12 | . | ? | ? | 35µM* | ? | ?
COC(=O)c1ccc([C@@H]2Nc3c(OC)ccc(C)c3[C@@H]3C=CC[C@@H]32)cc1 | -25% | 10% | -9% | -1% | ? | .
Cc1cnc(CNc2ncncc2-c2ccccc2C)cn1 | . | . | 9%[60.1 µM] | . | . | .
Cc1ccc2nc(-c3ccc(NC(=O)CSc4nccc(=O)[nH]4)cc3)sc2c1 | 35µM* | ? | -12% | -17% | 95% | ?
O=C(C[n+]1ccccc1Br)c1ccc2c(c1)CCCC2 | . | -21% | ? | . | 71µM* | .
CS(=O)(=O)c1cc([N+](=O)[O-])c(Sc2nc3ccccc3[nH]2)c([N+](=O)[O-])c1 | -2% | -16% | -5% | -4% | ? | 56µM*
Cc1cc2nc3ccc(=[N+](C)C)cc-3sc2cc1N | 8.9µM* | 22µM* | -32% | ? | 18µM* | .
CC(C)c1ccc(NS(=O)(=O)c2cc(Br)cc3c2N(C(=O)C2CC2)CC3)cc1 | 18% | 9% | -7% | -21% | 8% | .
Nc1ccc2nc(-c3ccc(Cl)cc3)[nH]c2c1 | 0% | ? | 14% | -23% | 2% | -7%[57.1 µM]
Cc1cc2ccccn2c1C(=O)c1ccc(N/N=C/c2ccc(C(=O)O)cc2)c([N+](=O)[O-])c1 | ? | -5% | -10% | 35µM* | ? | -10%
CCCCc1nc(NCCNC(=O)c2ccco2)c(C#N)c2c1CSC(C)(C)C2 | 4% | -6% | ? | 89µM* | ? | ?
Cc1cc(-c2ccc(S(=O)(=O)NCc3ccccc3Cl)s2)on1 | 0% | -10% | -5% | -19% | -5% | .
O=c1c(Cl)c(Cl)cnn1Cc1nnc(-c2ccccc2Br)o1 | 40µM* | 12% | -17% | 79µM* | ? | -35%[57.1 µM]
SMILES | POLB inh | FEN1 inhibitor | Pol kappa inh | POLH inh | POLI inh | WRN helicase inh
COC(=O)CCCC1=CC2=CC(=O)C(C)(OC(=O)C3CCCC3)C(=O)C2=CO1 (stereo not given) | 45µM* | ? | ? | 20µM* | 22µM* | ?
O=C(O)[C@H](Cc1c[nH]c2ccccc12)N1C(=O)C2=CCCC=C2C1=O | . | . | 13%[60.1 µM] | . | . | .
CCOC(=O)c1cc(-c2ccc(C)cc2)n(CC(=O)NC2CCCCCC2)c1C | 15% | 3% | -27% | -19% | 14% | .
O=C(COc1ccc2ccccc2c1)NNC(=O)C(=O)Nc1ccccc1 | 40µM* | 15% | -17% | -10% | ? | -18%
O=[N+]([O-])c1cc2c(cc1/C=N/NS(=O)(=O)c1ccc(Br)cc1)OCO2 | 3% | 50µM* | -30% | ? | 55% | -15%[57.1 µM]
COc1ccc(CNc2ncnc3ccc(-c4ccccc4C#N)cc23)c(OC)c1 | . | . | 40µM* | . | . | .
COc1cc(/C=N/Nc2nc(Nc3ccc(C)cc3)nc(-n3nc(C)cc3C)n2)cc(OC)c1OC | -10% | -16% | -25% | -11% | 2% | -31%
Cc1ccc(N=C2NC(=O)/C(=C\c3ccco3)S2)cc1 | ? | -5% | ? | 14µM* | 32µM* | ?
CC[C@H](C)[C@H](NC(=O)[C@H](C)NC(=O)[C@H](Cc1cnc[nH]1)NC(=O)[C@@H]1CCCN1C(=O)CNC(=O)[C@H](CC(C)C)NC(=O)[C@H](CC(C)C)NC(=O)[C@H](Cc1ccc(O)cc1)NC(=O)CNC(=O)[C@H](C)NC(=O)[C@H](CO)NC(=O)[C@H](CC(N)=O)NC(=O)[C@H](CC(C)C)NC(=O)[C@@H](NC(=O)[C@H](Cc1c[nH]c2ccccc12)NC(=O)CN)[C@@H](C)O)C(=O)O | . | . | 19%[60.1 µM] | . | . | .
Cc1ccc(-c2nc3ncccc3o2)cc1NC(=O)c1ccccc1Br | -23% | -4% | -5% | -25% | 35% | .
COc1ccc(/C=C(\C#N)c2nc3ccccc3[nH]2)cc1O | 25µM* | -2% | -34% | 79µM* | ? | ?
Cc1ccc(OCC(=O)NNC(=O)c2cc3ccccc3o2)cc1C | 28µM* | 1% | ? | ? | ? | -20%
Cn1c(=O)[nH]c2nc[nH]c2c1=O | . | -9% | -19% | -11% | -5% | -2%
Cc1c(-c2nsc(NC(=O)c3cccs3)n2)nnn1-c1ccc(Br)cc1 | 3.2µM* | 13% | -21% | ? | ? | .
Cc1ccc2c(c1)N(C(=O)N1CCC(C(=O)NCCc3ccc(Cl)cc3)CC1)CC(C)O2 (stereo not given) | -1% | -1% | 1% | -10% | ? | .
C=CCNc1nc(N)c([N+](=O)[O-])c(Nc2ccccc2OC)n1 | 11% | -16% | -16% | 3% | 12% | -6%
